Assay outcomes from PubChem.
An excerpt weighted towards active compounds, which were near 2.8% of everything screened.
pPAFAH inh – inhibitors of human plasma PAF acetylhydrolase (pPAFAH). recombinant pPAFAH, FP-rhodamine probe fluorescence polarization. inhibition, % at 3.39 µM. hit rate 1.5% among 330,000. Q13093. AID 463082;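 active = inhibition above the mean inhibition across the screen plus 3 SD, cut at about 25% in these data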;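 note: inhibitors block binding of the rhodamine activity-based probe so polarization drops; 0% = enzyme with DMSO and 100% = wells lacking pPAFAH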
HTRA1 inh – inhibitors of human serine peptidase HTRA1; recombinant HTRA1, FP-rhodamine activity-based probe, fluorescence polarization; inhibition, % at 5.96 µM; hit rate 0.5% among 340,000; AID 504803; in the data active = inhibition above about 36%;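 note: 0% = enzyme with DMSO and 100% = wells lacking enzyme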
Target sequence (Q92743 whole entry, looked up): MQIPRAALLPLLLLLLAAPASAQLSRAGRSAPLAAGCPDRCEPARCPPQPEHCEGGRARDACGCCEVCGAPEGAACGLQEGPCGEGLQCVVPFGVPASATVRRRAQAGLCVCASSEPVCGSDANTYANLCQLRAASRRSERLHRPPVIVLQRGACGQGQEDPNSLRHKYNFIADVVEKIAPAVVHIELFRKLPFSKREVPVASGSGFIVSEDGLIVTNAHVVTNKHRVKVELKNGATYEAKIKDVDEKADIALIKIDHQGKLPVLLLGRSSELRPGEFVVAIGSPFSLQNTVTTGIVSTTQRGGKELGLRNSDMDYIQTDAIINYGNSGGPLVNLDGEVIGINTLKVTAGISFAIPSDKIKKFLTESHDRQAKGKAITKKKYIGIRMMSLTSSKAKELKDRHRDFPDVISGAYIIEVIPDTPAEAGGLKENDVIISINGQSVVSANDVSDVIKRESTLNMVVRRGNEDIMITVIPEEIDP
DAGLB inhibitor – diacylglycerol lipase beta (human) inhibition | Q8NCG7 | HEK293T DAGLB membrane lysate, EnzChek fluorogenic substrate | inhibition, % at 5.17 µM | hit rate 0.059% among 340,000 | AID 504411; in the data active = inhibition above about 34%;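 note: 0% = enzyme with vehicle and 100% = wells lacking enzyme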
PAFAH1B2 FP inh – PAFAH1B2 (human) inhibition | hit rate 1.2% among 340,000 | AID 492953 | inhibition, % at 3.39 µM | recombinant PAFAH1B2, FP-rhodamine activity probe, fluorescence polarization | P68402;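 active = inhibition above the mean of all tested compounds plus 3 SD, cut at about 24% in these data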;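 note: 0% = enzyme with DMSO and 100% = wells lacking PAFAH1B2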
PAFAH2 inh – inhibitors of human PAFAH2 | Q99487 | recombinant PAFAH2, FP-rhodamine activity probe, fluorescence polarization | inhibition, % at 3.39 µM | hit rate 0.99% among 340,000 | AID 492956;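 active = inhibition above the mean over all tested compounds plus 3 SD, cut at about 30% in these data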;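 note: inhibitors block probe labeling of enzyme so polarization drops; 0% = enzyme with DMSO and 100% = wells lacking PAFAH2 protein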
PAFAH1B3 inh – inhibitors of human PAFAH1B3. recombinant PAFAH1B3, FP-rhodamine probe, fluorescence polarization. Q15102. hit rate 0.28% among 340,000. inhibition, % at 3.39 µM;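 active = inhibition above the screen-wide average of all tested compounds plus 3 SD, cut at about 25% in these data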;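 note: 0% = enzyme with DMSO only and 100% = wells lacking PAFAH1B3 protein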
Active calls of the source: *.

O=C(O)CCc1nn2c3ccccc3n(CC(=O)c3cccs3)c2nc1=O was read as pPAFAH inh -1, HTRA1 inh 5, DAGLB inhibitor 0, PAFAH1B2 FP inh 6, PAFAH2 inh 1 and PAFAH1B3 inh -1.
O=C(CSc1nnc2ccc(-c3cccnc3)nn12)Nc1ccccc1 was read as pPAFAH inh 3, HTRA1 inh 3, DAGLB inhibitor 0, PAFAH1B2 FP inh 2, PAFAH2 inh 5 and PAFAH1B3 inh 2.
Screening Cc1c(CCOC(=O)C23CC4CC(CC(C4)C2)C3)sc[n+]1CC#N returned pPAFAH inh 0, HTRA1 inh 8, DAGLB inhibitor 0, PAFAH1B2 FP inh 5, PAFAH2 inh 3 and PAFAH1B3 inh 1.
Screening CC1(OC(=O)CCc2ccccc2)C(=O)C=C2C=C(c3ccc(C#N)cc3)N(Cc3ccco3)C=C2C1=O (stereo not drawn) returned pPAFAH inh 33*, HTRA1 inh 14, DAGLB inhibitor 12, PAFAH1B2 FP inh 4, PAFAH2 inh -3 and PAFAH1B3 inh -6.
Screening C[C@@H]1CN([C@H](C)CO)C(=O)CCCn2cc(nn2)CO[C@H]1CN(C)C(=O)Nc1cccc(F)c1 returned HTRA1 inh 2 and DAGLB inhibitor 4.
O=C(O)c1ccccc1C1=Nc2ccc(O)cc2Oc2cc(O)ccc21 was read as pPAFAH inh 28*, HTRA1 inh 17, DAGLB inhibitor -15, PAFAH1B2 FP inh 9, PAFAH2 inh -73 and PAFAH1B3 inh 8.
Screening COc1ccc(OC)c(C2C3=C(CC(C)(C)CC3=O)Nc3nnnn32)c1 (stereo not drawn) returned pPAFAH inh 29*, HTRA1 inh -2, DAGLB inhibitor 1, PAFAH1B2 FP inh -2, PAFAH2 inh -1 and PAFAH1B3 inh 10.
`O=C(O)CN1C(=O)/C(=C/c2ccsc2)SC1=S` gave pPAFAH inh 4.
Screening CCOC(=O)C1CC2=C(CCCC2=O)N(Cc2ccccc2)C1=O (stereo not drawn) returned HTRA1 inh 1, DAGLB inhibitor 1, PAFAH1B2 FP inh 5, PAFAH2 inh 6 and PAFAH1B3 inh 8.
Screening COc1ccc(-c2cc3ccccc3oc2=O)cc1NC(=O)c1ccc([N+](=O)[O-])o1 returned pPAFAH inh 25*, HTRA1 inh 1, DAGLB inhibitor 8, PAFAH1B2 FP inh 4, PAFAH2 inh 6 and PAFAH1B3 inh 2.
For CCN(CC)C(=O)Cn1c(=O)n(CCCC(=O)NCc2ccccc2)c(=O)c2sccc21 the results were pPAFAH inh -3, HTRA1 inh 3, DAGLB inhibitor -1, PAFAH1B2 FP inh 3, PAFAH2 inh -7 and PAFAH1B3 inh 7.
NC1=NC(=O)/C(=C\c2ccco2)S1 was read as pPAFAH inh 30*, HTRA1 inh 18, DAGLB inhibitor 1, PAFAH1B2 FP inh 8, PAFAH2 inh 21 and PAFAH1B3 inh 14.
Screening CCN1CCN(S(=O)(=O)c2ccc(Cl)c(C(=O)NC3CCC(C)CC3)c2)CC1 (stereo not drawn) returned pPAFAH inh 5, HTRA1 inh 0, DAGLB inhibitor 1, PAFAH1B2 FP inh 18, PAFAH2 inh -6 and PAFAH1B3 inh 12.
CCCCc1nnc(NC(=O)CCSc2ccccc2)s1 was read as pPAFAH inh 5, HTRA1 inh -9, DAGLB inhibitor -1, PAFAH1B2 FP inh 6, PAFAH2 inh -7 and PAFAH1B3 inh -8.
`O=C(COC(=O)Cc1ccc(Br)cc1)NCC1CCCCC1` gave pPAFAH inh 31*, HTRA1 inh 0, DAGLB inhibitor -2, PAFAH1B2 FP inh 9, PAFAH2 inh 5 and PAFAH1B3 inh 1.
For O=C(COC(=O)c1sc2ccccc2c1Cl)NC1CCCCC1 the results were pPAFAH inh 31*, HTRA1 inh 1, DAGLB inhibitor 1, PAFAH1B2 FP inh 0, PAFAH2 inh -8 and PAFAH1B3 inh 0.
`Cc1ccc(NC(=S)NNC(=O)c2ccc(N3CCOCC3)c([N+](=O)[O-])c2)cc1C` gave pPAFAH inh 26*, HTRA1 inh 6, DAGLB inhibitor 13, PAFAH1B2 FP inh 4, PAFAH2 inh 12 and PAFAH1B3 inh 14.
Screening COc1ccc(OC)c(NC(=O)CCNS(=O)(=O)c2ccc3c(c2)oc(=O)n3C)c1 returned pPAFAH inh 4, HTRA1 inh 1, DAGLB inhibitor -1, PAFAH1B2 FP inh 3, PAFAH2 inh -3 and PAFAH1B3 inh -5.
